Laboratory results: the supplement of paper PMC11732987, “Enantioselective OTUD7B fragment discovery through chemoproteomics screening and high-throughput optimisation” (Communications Chemistry, 2025)

What was measured:
Test in all cases: log2 ratio of Biotin-Ahx-Ub-VS probe labelling (fragment/DMSO); higher = less target engagement (more negative = stronger competition), active = hit call of the paper (q ≤ 0.05, log2 ratio ≤ -1)
Conditions in all cases: compound concentration: 200 uM; treatment time: 3 h
[1] = biological target: USP9X (UniProt Q93008)
Chain of USP9X (Q93008 whole entry, the tested form may be a part): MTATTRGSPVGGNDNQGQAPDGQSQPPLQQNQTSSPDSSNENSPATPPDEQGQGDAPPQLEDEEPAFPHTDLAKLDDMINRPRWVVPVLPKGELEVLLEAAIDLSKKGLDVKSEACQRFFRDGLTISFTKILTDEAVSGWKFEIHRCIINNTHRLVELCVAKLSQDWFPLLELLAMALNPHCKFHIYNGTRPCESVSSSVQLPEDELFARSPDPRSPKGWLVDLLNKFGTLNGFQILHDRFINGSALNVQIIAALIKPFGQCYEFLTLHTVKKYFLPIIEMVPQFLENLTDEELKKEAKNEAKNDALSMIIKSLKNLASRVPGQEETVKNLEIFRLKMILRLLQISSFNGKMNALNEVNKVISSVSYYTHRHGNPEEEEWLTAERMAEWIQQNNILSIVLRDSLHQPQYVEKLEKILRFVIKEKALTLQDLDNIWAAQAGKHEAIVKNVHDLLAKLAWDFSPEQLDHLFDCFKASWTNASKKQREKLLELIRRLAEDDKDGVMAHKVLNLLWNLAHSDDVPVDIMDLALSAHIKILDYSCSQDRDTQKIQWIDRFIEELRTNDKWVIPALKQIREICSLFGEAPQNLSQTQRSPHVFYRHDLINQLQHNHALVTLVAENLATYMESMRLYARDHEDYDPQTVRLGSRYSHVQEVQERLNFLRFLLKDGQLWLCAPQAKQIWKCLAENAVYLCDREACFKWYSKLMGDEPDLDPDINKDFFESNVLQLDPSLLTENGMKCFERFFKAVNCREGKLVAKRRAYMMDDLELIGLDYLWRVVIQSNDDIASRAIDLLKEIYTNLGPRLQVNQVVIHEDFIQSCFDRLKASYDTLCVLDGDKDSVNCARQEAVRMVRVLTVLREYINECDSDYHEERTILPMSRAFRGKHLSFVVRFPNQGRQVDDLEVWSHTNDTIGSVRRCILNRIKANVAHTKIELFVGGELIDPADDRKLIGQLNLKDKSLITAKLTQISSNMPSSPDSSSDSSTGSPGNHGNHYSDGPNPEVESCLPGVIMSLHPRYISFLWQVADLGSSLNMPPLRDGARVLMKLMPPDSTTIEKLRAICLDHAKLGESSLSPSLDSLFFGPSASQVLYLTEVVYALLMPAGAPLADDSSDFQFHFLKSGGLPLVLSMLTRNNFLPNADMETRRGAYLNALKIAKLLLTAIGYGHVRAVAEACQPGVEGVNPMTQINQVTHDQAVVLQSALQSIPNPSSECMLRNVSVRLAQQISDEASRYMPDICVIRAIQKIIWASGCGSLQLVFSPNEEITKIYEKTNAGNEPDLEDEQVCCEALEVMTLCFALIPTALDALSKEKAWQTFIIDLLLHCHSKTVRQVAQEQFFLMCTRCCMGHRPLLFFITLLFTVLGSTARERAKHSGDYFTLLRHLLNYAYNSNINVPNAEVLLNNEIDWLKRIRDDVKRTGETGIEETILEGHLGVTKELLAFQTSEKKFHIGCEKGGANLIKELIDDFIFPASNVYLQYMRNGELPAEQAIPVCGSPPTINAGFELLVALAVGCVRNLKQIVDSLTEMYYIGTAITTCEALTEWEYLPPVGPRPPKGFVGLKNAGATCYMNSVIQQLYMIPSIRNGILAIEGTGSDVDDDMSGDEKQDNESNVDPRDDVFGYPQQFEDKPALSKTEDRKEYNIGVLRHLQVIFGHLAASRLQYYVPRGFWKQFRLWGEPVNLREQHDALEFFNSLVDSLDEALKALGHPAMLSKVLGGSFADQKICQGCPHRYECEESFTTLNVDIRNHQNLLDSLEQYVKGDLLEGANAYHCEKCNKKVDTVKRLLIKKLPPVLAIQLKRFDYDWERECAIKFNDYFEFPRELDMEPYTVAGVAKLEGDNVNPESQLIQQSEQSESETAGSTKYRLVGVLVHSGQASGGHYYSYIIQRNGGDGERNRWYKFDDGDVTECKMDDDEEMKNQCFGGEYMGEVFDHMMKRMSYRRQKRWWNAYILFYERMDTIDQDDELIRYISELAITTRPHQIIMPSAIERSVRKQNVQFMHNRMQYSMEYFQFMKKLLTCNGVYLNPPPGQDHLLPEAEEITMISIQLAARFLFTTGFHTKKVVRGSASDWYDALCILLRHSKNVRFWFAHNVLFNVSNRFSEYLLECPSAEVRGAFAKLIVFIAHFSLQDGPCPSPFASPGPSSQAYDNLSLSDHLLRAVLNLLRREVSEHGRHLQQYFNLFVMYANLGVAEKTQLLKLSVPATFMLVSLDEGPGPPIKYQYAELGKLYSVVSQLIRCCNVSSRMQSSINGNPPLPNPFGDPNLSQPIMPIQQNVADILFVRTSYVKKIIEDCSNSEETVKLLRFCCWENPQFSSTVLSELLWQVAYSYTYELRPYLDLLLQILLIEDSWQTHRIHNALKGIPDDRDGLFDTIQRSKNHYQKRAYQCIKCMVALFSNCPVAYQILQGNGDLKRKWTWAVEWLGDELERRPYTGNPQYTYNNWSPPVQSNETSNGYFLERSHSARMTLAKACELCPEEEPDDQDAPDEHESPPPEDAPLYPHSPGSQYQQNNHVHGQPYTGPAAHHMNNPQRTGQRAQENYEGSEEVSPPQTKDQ
How it was run: (§1)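 Labelled DUBs from HEK293T lysate were NeutrAvidin-enriched, digested with LysC and trypsin, and run by diaPASEF LC-MS/MS. Before that, each 495 µg sample in Tris/CHAPS/IGEPAL buffer with protease inhibitors was treated in triplicate with fragment at 200 µM or vehicle for 3 h, then with Biotin-Ahx-Ub-VS at 0.5 µM final for 1 h. Values are average log2 ratios of fragment over vehicle by unpaired t-test, based on global-median-normalised Spectronaut label-free quantities from proteins with ≥2 unique peptides.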

[2] = biological target: UniProt O00487
Chain of UniProt O00487 (O00487 whole entry): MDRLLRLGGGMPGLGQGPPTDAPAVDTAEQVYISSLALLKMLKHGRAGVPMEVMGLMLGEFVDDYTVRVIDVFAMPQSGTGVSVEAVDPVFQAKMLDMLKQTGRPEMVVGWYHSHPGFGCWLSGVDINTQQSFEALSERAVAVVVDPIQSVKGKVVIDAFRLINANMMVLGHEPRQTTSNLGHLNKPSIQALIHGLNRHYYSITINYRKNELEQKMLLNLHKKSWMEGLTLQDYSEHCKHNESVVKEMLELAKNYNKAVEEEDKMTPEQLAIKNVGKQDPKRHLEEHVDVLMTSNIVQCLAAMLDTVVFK
How it was run: as §1

[3] = biological target: UniProt O00507
How it was run: as §1

[4] = biological target: UniProt P51784
Chain of UniProt P51784 (P51784 whole entry): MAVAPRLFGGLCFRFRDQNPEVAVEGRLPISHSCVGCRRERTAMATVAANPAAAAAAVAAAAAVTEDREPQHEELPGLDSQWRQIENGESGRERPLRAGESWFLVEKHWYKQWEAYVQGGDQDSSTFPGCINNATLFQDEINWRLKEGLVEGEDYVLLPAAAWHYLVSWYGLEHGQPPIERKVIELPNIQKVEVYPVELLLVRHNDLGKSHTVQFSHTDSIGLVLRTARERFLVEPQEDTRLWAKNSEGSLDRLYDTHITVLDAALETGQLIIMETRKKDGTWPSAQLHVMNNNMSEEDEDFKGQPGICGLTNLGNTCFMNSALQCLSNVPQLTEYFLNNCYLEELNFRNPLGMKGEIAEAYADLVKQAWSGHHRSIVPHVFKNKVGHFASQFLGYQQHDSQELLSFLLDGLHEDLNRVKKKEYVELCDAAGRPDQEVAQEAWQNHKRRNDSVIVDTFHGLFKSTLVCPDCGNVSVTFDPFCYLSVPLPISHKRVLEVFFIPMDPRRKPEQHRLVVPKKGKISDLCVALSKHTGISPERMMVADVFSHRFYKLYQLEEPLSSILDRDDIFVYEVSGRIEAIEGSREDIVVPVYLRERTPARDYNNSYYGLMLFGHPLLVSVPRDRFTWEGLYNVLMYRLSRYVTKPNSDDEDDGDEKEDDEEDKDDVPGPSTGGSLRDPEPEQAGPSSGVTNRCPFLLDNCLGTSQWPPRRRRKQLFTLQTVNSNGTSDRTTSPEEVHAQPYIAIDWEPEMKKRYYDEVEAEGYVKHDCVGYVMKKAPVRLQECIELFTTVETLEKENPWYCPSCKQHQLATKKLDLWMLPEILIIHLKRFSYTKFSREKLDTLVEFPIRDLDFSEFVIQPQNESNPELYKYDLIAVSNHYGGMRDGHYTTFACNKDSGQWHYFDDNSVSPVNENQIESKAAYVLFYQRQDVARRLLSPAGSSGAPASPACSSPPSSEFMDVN
How it was run: as §1

[5] = biological target: T1, UniProt Q5T2D3
T1 sequence (whole entry): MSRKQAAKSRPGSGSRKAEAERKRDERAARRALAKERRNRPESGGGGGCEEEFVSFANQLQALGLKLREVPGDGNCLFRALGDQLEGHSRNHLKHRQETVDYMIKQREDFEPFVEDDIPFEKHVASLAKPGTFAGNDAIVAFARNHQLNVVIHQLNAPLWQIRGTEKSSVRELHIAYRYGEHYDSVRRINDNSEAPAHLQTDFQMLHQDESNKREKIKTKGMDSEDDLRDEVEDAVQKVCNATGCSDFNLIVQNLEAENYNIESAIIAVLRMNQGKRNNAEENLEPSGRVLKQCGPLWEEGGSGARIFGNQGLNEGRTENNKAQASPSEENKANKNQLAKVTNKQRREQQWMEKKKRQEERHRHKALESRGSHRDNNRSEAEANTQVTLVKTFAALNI
How it was run: as §1

[6] = biological target: T2, UniProt Q8TE49
T2 sequence (whole entry): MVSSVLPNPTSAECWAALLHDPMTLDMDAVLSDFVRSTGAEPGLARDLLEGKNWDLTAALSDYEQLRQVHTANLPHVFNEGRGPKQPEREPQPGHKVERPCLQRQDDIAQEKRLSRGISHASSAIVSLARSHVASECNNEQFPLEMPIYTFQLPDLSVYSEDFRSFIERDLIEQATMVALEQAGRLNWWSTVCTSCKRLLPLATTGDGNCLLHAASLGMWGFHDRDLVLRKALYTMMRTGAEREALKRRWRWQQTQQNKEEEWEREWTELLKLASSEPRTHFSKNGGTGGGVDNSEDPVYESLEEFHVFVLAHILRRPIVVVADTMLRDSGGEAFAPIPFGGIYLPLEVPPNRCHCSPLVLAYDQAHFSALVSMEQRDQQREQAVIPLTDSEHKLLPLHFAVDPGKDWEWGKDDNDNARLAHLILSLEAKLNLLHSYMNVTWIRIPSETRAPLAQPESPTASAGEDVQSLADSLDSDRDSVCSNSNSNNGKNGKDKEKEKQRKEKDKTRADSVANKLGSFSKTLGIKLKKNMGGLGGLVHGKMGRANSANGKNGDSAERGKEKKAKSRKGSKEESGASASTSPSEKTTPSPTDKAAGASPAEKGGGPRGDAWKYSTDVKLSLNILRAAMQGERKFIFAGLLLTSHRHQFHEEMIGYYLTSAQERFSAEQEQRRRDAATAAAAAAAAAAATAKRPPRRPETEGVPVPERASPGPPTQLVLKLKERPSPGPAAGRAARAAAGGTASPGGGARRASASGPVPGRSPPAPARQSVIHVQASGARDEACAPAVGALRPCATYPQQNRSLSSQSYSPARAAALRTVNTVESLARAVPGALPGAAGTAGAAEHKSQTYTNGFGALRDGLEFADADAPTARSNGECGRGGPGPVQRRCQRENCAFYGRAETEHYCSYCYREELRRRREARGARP
How it was run: as §1

[7] = biological target: T3, UniProt Q9P2H5
T3 sequence (whole entry): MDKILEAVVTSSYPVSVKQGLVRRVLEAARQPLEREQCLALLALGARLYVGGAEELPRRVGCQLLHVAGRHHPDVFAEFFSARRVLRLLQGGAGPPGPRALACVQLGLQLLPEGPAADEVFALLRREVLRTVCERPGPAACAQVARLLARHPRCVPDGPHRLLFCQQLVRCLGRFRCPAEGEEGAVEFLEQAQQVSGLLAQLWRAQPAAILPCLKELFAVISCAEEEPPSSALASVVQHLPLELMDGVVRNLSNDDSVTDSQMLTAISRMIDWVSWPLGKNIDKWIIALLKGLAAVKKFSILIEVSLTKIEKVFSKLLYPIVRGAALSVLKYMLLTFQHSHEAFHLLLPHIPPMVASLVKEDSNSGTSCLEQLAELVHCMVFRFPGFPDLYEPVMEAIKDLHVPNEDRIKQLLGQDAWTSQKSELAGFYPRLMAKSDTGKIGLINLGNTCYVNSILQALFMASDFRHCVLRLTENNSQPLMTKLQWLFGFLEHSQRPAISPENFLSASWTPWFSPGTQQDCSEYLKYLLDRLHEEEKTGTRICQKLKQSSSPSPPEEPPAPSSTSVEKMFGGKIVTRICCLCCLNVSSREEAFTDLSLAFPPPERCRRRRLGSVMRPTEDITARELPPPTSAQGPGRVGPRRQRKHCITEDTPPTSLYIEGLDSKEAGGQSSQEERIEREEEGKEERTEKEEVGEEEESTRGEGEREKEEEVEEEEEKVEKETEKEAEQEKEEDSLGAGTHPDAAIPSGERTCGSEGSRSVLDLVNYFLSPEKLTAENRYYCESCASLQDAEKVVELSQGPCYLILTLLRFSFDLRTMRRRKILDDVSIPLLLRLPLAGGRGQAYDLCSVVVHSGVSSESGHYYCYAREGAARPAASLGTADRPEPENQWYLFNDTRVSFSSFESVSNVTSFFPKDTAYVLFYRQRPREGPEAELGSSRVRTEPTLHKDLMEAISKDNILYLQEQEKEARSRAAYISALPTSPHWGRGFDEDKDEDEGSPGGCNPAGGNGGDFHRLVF
How it was run: as §1

[8] = biological target: T4, UniProt Q9UGI0
T4 sequence (whole entry): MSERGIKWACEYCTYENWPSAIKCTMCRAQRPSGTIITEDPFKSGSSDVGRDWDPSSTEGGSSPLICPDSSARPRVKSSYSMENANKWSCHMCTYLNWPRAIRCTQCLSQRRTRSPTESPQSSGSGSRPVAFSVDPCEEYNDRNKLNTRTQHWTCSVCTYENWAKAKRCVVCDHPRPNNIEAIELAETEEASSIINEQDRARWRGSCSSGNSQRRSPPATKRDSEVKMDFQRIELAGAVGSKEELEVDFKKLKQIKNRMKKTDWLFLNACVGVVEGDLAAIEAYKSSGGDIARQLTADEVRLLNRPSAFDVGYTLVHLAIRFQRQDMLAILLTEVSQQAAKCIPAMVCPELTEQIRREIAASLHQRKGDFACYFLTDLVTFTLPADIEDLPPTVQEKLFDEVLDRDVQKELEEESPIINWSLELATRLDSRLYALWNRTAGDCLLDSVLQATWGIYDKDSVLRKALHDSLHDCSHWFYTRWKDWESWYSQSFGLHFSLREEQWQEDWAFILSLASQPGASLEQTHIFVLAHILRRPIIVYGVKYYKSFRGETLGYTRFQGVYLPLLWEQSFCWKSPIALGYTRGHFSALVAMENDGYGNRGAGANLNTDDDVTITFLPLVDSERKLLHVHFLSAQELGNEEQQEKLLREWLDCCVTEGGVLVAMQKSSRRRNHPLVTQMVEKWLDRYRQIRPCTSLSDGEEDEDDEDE
How it was run: as §1

[9] = biological target: T5, YOD1 (UniProt Q5VVQ6)
T5 sequence (whole entry): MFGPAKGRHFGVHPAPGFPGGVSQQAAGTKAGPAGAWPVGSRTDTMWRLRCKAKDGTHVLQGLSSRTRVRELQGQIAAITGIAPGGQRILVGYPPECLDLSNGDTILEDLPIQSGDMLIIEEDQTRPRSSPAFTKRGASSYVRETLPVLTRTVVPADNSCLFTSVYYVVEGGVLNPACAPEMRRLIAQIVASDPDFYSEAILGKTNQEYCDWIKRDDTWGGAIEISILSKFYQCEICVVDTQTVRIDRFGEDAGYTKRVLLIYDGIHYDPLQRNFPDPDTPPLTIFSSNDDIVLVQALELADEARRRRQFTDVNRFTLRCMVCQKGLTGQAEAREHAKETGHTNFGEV
How it was run: as §1

Measured: log2 ratio of Biotin-Ahx-Ub-VS probe labelling

O=C(O)C1Cc2ccccc2CN1C(=O)CCl (centres undefined)
inactive: [1] -0.449 | [2] -0.262 | [3] -0.298 | [4] -0.0646 | [5] -0.268 | [6] -0.664 | [7] -0.394 | [8] -0.642 | [9] -0.0629
